Sm TGR block = qHTS Assay for the Inhibitors of Schistosoma Mansoni Peroxiredoxins; purified TGR, DTNB reduction, TNB absorbance 405 nm; Potency, µM (highest dose often 114 µM), hits mostly inhibitors; 360,000 tested, 3% active; AID 485364, 2010; further: nearly all actives have a fitted effect of over 60% in size
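Kinetic colorimetric format: TGR-catalysed, NADPH-driven DTNB reduction monitored via TNB absorbance. Enzyme dispensed at 20 nM; compound exposure 15 min at room temperature before reaction start.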
TbPYK inhibitor = qHTS of Trypanosoma Brucei Inhibitors | TbPYK enzyme, Kinase-Glo Plus ATP luminescence, 45 min | 410,000 tested, 0.12% active | pyruvate kinase (Trypanosoma brucei), Q57TT1 | Potency, µM (doses to about 76.8 µM), hits mostly inhibitors; further: nearly all actives have a fitted effect of over 50% in size
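T. brucei PYK with substrate was exposed to pin-transferred compounds across a concentration series, then started with 130 uM ADP (final). After 45 min at room temperature, Kinase-Glo Plus luminescence was read, normalized and curve-fitted.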
FMDV antiviral = High Throughput Screening for Foot and Mouth Disease Virus Antivirals. FMDV antiviral cell-based qHTS. 410,000 tested, 1.2% active. Potency, µM (doses to about 57.9 µM), actives largely listed as inhibitors; calls by dose curve; tested in HEK293T cells; further: read-out not given here; nearly all actives have a fitted effect of over 45% in size
FBPA Giardia inh = qHTS Assay for Inhibitors of Fructose-1,6-bisphosphate Aldolase from Giardia Lamblia; AID 2451, 2010; purified Giardia FBPA; Potency, µM (doses to about 59.6 µM), hits mostly inhibitors; A8B2U2; 290,000 tested, 0.71% active; further: nearly all actives have a fitted effect of over 55% in size
Target sequence (A8B2U2 whole entry, looked up): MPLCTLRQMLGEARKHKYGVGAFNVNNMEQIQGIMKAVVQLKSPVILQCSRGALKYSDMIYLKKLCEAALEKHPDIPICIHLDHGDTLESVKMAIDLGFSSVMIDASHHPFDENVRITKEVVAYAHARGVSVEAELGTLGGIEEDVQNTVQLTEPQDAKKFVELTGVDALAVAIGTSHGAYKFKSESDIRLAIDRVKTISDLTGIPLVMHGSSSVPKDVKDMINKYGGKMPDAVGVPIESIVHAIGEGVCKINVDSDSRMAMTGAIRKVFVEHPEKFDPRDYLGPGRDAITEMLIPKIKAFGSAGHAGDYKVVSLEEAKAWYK
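40 nM FBPA preincubated 10 min at RT with compound (up to 57.5 uM final), then substrate plus GAPDH/TPI/NAD/arsenate coupling and diaphorase/resazurin added. Fluorescence read after 20 min at RT, 525/598 nm.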
RE007 growth inh = qHTS Assay for Inhibitors of the HIV-1 protein Vpr; S. pombe RE007 Vpr strain, BacTiter-Glo ATP luminescence, 24 h; Potency, µM (doses to about 92.2 µM), most hits filed as inhibitors; 360,000 tested, 0.21% active; AID 651644, 2012; active means well fitted falling curve with a large enough effect; inconclusive means small, poorly fitted or top-dose-only effect; inactive means no such curve, though single readings can be large or run the other way; further: nearly all actives have a fitted effect of over 50% in size
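Fission yeast RE007 carrying one integrated HIV-1 vpr copy, seeded at OD 0.01 in PMG+AL medium with 23 nL pinned compound. Grown 24 h at 30 degrees; viability read by BacTiter-Glo luminescence after 5 min.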
HCMV inh = qHTS Assay for inhibitors of the human cytomegalovirus (HCMV). HFF cells, HCMV-luciferase reporter, 72 h; active compounds read low. activity change, negative = inhibition, % at 57.5 µM. 410,000 tested, 4.5% active. AID 1259415, 2018; in the data active means activity change below about -60%; inconclusive means no clear call, values can overlap the other calls; inactive means above about -39%
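HFF cells seeded 16 h at 37C, treated with compounds, infected with luciferase-reporter HCMV at MOI 1 PFU/cell; luciferase read at 72 h post infection, normalized to buffer-only and Salinomycin controls.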
Numbers stand for hits; – = inactive; ? = inconclusive; · = not tested or not shown; [ ] = dose if it differs, or a comment. The list is not random: actives were taken first. Their share in the collection is about 7.7%. Unless noted, the call rests on the fitted dose curve; in most records, active means well fitted curve in the direction sought with a large enough effect; inconclusive means small, poorly fitted or top-dose-only effect, or another doubt; inactive means no such curve, though single readings can be large; an effect the other way counts as inactive or inconclusive.

SMILES	Sm TGR block	TbPYK inhibitor	FMDV antiviral	FBPA Giardia inh	RE007 growth inh	HCMV inh
O=C(Oc1ccnc2cc(Cl)ccc12)N1CCCCCC1	–[11.4 µM]	–	–	–	?	-100.6
O=C(C[n+]1cccc(NC(=O)c2ccccc2)c1)c1cccc([N+](=O)[O-])c1	–	–	–	–	–	–
CCOCCc1nn2c(=O)cc(COC(=O)c3ccccc3NC(=O)c3ccccc3F)nc2s1	–	–	?	·	·	–
O=C(Nc1ccc(Oc2c(F)c(F)c(F)c(F)c2F)cc1)OC1CCN2Cc3ccccc3N=C12 (stereo not given)	–	–	20µM	–	?	·
Cc1c(Br)c(C(=O)NNC(=O)c2ccc(C(C)(C)C)cc2)nn1C	–	–	–	–	–	-61.4
CCCCCCCCN1C(=O)[C@@H](CC(=O)NCCCOC)C[C@@]2(C(=O)OC)C1=C[C@H](C(C)(C)C)O[C@@H]2C	·	·	·	·	·	–
Oc1cccc(-c2nnc(-c3cccc(O)c3)nn2)c1	·	–	8.9µM	·	–	–
Cc1ccc(SCC(=O)Nc2cccc(-c3nnc(-c4ccco4)o3)c2)cc1	–	–	–	–	–	-98.6
CCCCn1c(SCC(=O)NCc2ccco2)nc2ccc(N3CCOCC3)cc2c1=O	28.2µM	–	–	?	–	?
CCOC(=O)C1=C(COC(=O)CCOc2ccc(C)cc2)NC(=O)NC1C (stereo not given)	?	–	–	·	–	-69
CC12CCC(O)CC1CCC1C2CCC2(C)C(C3=CC(=O)OC3)CCC12O (stereo not given)	·	–	?	·	–	-99
c1ccc(N2CCN(c3c4c(nc5ncnn35)CCC4)CC2)cc1	–	–	?	–	–	-62.2
Cc1ccc(-c2cc(C(F)F)nc(S(C)(=O)=O)n2)cc1	–	–	31.6µM	–	–	–
CCOc1ccc(-n2c(SCC(=O)N3CCCCCC3)nc3c([nH]c4ccccc43)c2=O)cc1	–	–	?	·	·	–
O=C(c1ccc(-c2ccc([N+](=O)[O-])cc2)o1)N1CCCCCCC1	20µM	?	–	·	–	–
COc1ccc(OC)c(CNC(=O)c2ccc(C)c(NC(=O)c3nsc4ccccc34)c2)c1	–	–	–	·	·	–
COc1nnc(OC)c2ccccc12	–	–	·	–	–	?
COc1cccc(CNC(=O)c2ccc(CS(=O)Cc3ccccc3Cl)o2)c1 (stereo not given)	·	–	–	·	–	–
CCCOc1ncnc2c1[nH]c1ccc(OC)cc12	–	–	–	–	–	–
Cc1cc(Nc2ccccc2C)n2nc(Cc3ccc(Cl)cc3)nc2n1	–	–	–	·	·	–
Cc1cccc(NC(=O)c2c(C)cc(C)nc2SCC(=O)Nc2c(C)cc(C)cc2C)c1	–	–	–	·	·	–
CC(=O)C(Sc1nc(N(C)C)nc(N(C)C)n1)C(=O)Nc1ccccc1 (stereo not given)	–	–	–	–	–	–
Cc1ccc(Cn2c(CCNC(=O)C(C)C)nc3ccccc32)cc1	–	–	–	·	·	–
Cc1ccc(-c2nc3ccccc3n3c(C)nnc23)cc1	–	·	·	–	·	·
COc1ccc(N2CCN(CC(=O)c3ccccc3)CC2)cc1	13µM	–	–	–	–	·
SMILES	Sm TGR block	TbPYK inhibitor	FMDV antiviral	FBPA Giardia inh	RE007 growth inh	HCMV inh
O=C(OCC(=O)N1CCN(C(=O)c2ccco2)CC1)c1cc(-c2ccco2)nc2ccccc12	5µM	?	–	?	–	–
CCn1c(/C(C#N)=N/O)nc2ccccc21	–	–	–	–	–	–
O=C(CCNc1cccc(F)c1)c1cc2ccccc2o1	0.35µM	–	–	–	–	?
S=C(Nc1ccccc1)Nc1ccc2cn[nH]c2c1	?	–	–	?	–	?
O=C(/C=C/c1ccc(Cl)c(Cl)c1)NCc1ccco1	–	–	–	–	–	–
c1cncc(CNc2ncnc3ccc(-c4ccco4)cc23)c1	8.91µM	·	·	·	·	·
O=P(/C(=N/O)Sc1ccccc1)(N1CCOCC1)N1CCOCC1	13µM	–	–	–	–	–
Cc1ccc(CNC(=O)CSc2c3c(nc4ccc(Cl)cc24)CCCC3)cc1	–	–	–	·	·	–
CCOc1ccc(-c2cc(C(F)(F)F)c(C#N)c(SCC(=O)Nc3ccccc3)n2)cc1	–	–	–	·	·	–
CCOCCCNC(=S)NCCNc1nc2c(C)cccc2cc1C#N	–	–	·	–	–	·
COc1ccc(CNC(=O)C2CCN(S(=O)(=O)c3ccc4c(ccn4C)c3)CC2)cc1	–	–	–	·	·	–
CC(C)N(Cc1ccccc1)c1ncnc2c1nnn2C	–	–	–	·	·	–
CCOc1ccc(C(C)=O)cc1CC(C(N)=O)C(N)=O	–	–	–	–	–	–
O=C(NNC(=O)c1cccs1)c1ccccc1	–	–	–	–	–	–
CCC(C#CCN1CCCCC1)(CC)OCCC#N	–	–	–	–	–	–
C#CCOCCOCCOCCNc1nc(N2CCN(C(=O)CCCCCCCCCCNC(=O)[C@H](CCC(=O)O)n3cc(CCCCCN)nn3)CC2)nc(N2CCN(C(=O)CCCCCCCCCCNC(=O)[C@@H]([C@H](C)O)n3cc(C)nn3)CC2)n1	–	–	–	·	–	·
COc1ccc(NC(=O)CSc2nc(-c3cccc(C)c3)[nH]c2-c2ccccc2)cc1OC	?	–	–	·	·	–
COc1ccc2c(c1)Sc1ccccc1N2	22µM	–	–	–	?	-81
O=C(NCc1cccnc1)/C(=C\c1ccc(-c2ccc(Br)cc2)o1)S(=O)(=O)c1ccccc1	50µM	–	3.2µM	–	–	-103
O=C(N=C1c2ccccc2CN1c1cccc(Cl)c1)c1cccnc1	–	–	–	–	–	–
CCOc1ccc(-c2c(C)nn3c(C)c(C(=O)NC(C)c4ccccc4)cnc23)cc1OCC (stereo not given)	–	–	?	·	·	–
COc1cccc(C2C(C#N)=C(N)Oc3cc(C)n(Cc4ccco4)c(=O)c32)c1 (stereo not given)	?	–	–	?	–	–

Screens deposited in PubChem by National Center for Advancing Translational Sciences (NCATS).
